Results: PubChem BioAssay (EPA / NIEHS)
Inconclusive results are not listed. Active and inactive are the calls of the source. How the source made its calls, unless noted: active means hit-call score of the fitted dose curve at least 0.9, where 1 is the maximum; inconclusive means response in the unintended direction; inactive means score below 0.9.

Key:
[1] = ATG_NRF2_ARE_CIS: Attagene CIS-FACTORIAL HepG2 Assay for human Nuclear Factor Erythroid 2 Related Factor 2 (NFR2) response to Antioxidant Response Elements (ARE) (AID 2282992; active means hit-call score of the fitted dose curve at least 0.9, where 1 is the maximum; inactive means score below 0.9;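 on AC50: reporter mRNA level measured by RT-PCR and capillary electrophoresis fluorescence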); details: HepG2 Attagene ARE/NRF2 reporter, transcription factor activity; actives raise or lower the signal
Summary of the method: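 Endogenous transcription factor activity in human liver HepG2 cells is tracked via a cis-element-driven reporter within a multiplexed set. mRNA induction is read by RT-PCR and capillary electrophoresis after 24 h, with DMSO as baseline.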

[2] = ATG_Oct_MLP_CIS: Attagene CIS-FACTORIAL HepG2 Assay for human Octamer-Binding Transcription Factor (Oct) (AID 2282993; active means hit-call score of the fitted dose curve at least 0.9, where 1 is the maximum; inactive means score below 0.9); details: HepG2 Attagene cis-factorial Oct reporter, mRNA; actives raise or lower the signal
Summary of the method: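 HepG2 cells transiently transfected with cis-promoter-driven multiplexed reporter transcription units, dosed for 24 h. Reporter mRNA quantified by RT-PCR, fluorescent labelling, HpaI digestion and capillary electrophoresis; bidirectional fits versus DMSO baseline.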

[3] = BSK_3C_TissueFactor: BioMAP Diversity Plus: 3C Assay for Tissue Factor Biomarker Activity (AID 2282997; active means hit-call score of the fitted dose curve at least 0.9, where 1 is the maximum; inactive means score below 0.9); details: BioMAP 3C HUVEC, tissue factor biomarker readout; actives raise or lower the signal
Summary of the method: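 Tissue factor on primary human umbilical vein endothelium was read by ELISA 24 h after dosing, gain or loss relative to DMSO. Cytotoxicity ran alongside via SRB (0.1%, TCA-fixed, 560 nm).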

[4] = BSK_3C_uPAR: BioMAP Diversity Plus: 3C Assay for Urokinase-type plasminogen activator receptor (uPAR) Biomarker Activity (AID 2282998; active means hit-call score of the fitted dose curve at least 0.9, where 1 is the maximum; inactive means score below 0.9); details: BioMAP 3C HUVEC, uPAR biomarker ELISA; actives raise or lower the signal
Summary of the method: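 Human umbilical vein endothelial primary cells were exposed to test chemical for 24 h. Cell-surface uPAR was then quantified by ELISA, and responses were fitted bidirectionally against DMSO as negative control and baseline.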

[5] = BSK_3C_VCAM1: BioMAP Diversity Plus: 3C Assay for Vascular cell adhesion molecule 1 (VCAM1) Biomarker Activity (AID 2282999; active means hit-call score of the fitted dose curve at least 0.9, where 1 is the maximum; inactive means score below 0.9); details: BioMAP 3C HUVEC, VCAM1 ELISA, cytokine-stimulated; actives raise or lower the signal
Summary of the method: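 Activity fitted in both directions relative to DMSO, with ELISA measurement of the surface marker on primary HUVEC (3C) at 24 h post-treatment; parallel SRB staining (0.1% SRB, TCA-fixed, 560 nm) flagged overt cytotoxicity.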

[6] = read-out: Intercellular Adhesion Molecule 1 (ICAM1), ICAM1 (gene 3383); experiment: BSK_3C_ICAM1: BioMAP Diversity Plus: 3C Assay for Intercellular Adhesion Molecule 1 (ICAM1) Biomarker Activity (AID 2283003; active means hit-call score of the fitted dose curve at least 0.9, where 1 is the maximum; inactive means score below 0.9); details: primary human endothelial cells (HUVEC); actives raise or lower the signal
Summary of the method: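 ELISA read-out of ICAM-1; HUVEC (primary human), 3C system, 24 h post-dosing; bidirectional fit vs DMSO baseline.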

[7] = target: Retinoic acid receptor alpha (Homo sapiens) (UniProt P10276); experiment: ATG_RARa_TRANS: Attagene TRANS-FACTORIAL HepG2 Assay for human Retinoic Acid Receptor alpha (RARa) (AID 2283005)
Retinoic acid receptor alpha (Homo sapiens), sequence (P10276 whole entry, looked up, the tested form may be a part): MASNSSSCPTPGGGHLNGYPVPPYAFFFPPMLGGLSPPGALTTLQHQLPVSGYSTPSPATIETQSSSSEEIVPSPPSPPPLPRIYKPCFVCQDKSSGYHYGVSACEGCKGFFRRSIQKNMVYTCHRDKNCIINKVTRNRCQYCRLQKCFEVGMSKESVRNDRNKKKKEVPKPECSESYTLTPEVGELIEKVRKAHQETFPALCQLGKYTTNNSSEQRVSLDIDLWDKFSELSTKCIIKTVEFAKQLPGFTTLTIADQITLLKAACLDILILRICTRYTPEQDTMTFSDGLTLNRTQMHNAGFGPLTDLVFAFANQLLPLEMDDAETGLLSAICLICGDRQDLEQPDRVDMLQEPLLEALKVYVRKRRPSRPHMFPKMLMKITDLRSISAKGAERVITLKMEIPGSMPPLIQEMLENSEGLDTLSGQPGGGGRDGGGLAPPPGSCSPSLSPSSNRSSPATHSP
Summary of the method: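 Reporter transcripts, measured by RT-PCR with fluorescent labeling and capillary electrophoresis after 24 h dosing, reflect activity of an exogenous human RARa–GAL4 fusion in transiently transfected HepG2. Fitted for increase relative to DMSO.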

[8] = BSK_3C_Proliferation: Cell Proliferation Assessment in the BioMAP Diversity Plus: 3C Assay (AID 2283006; active means hit-call score of the fitted dose curve at least 0.9, where 1 is the maximum; inactive means score below 0.9); details: primary human endothelial cells (HUVEC)
Summary of the method: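 HUVEC, sub-confluent; 48 h chemical exposure; 10% TCA fix, 0.1% SRB stain, A560 total protein. Gain or loss of signal fitted both directions vs DMSO control.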

[9] = target: Nuclear receptor subfamily 1 group I member 2 (Homo sapiens) (UniProt O75469); experiment: ATG_PXR_TRANS: Attagene TRANS-FACTORIAL HepG2 Assay for human Pregnane X Receptor (PXR) (AID 2283008)
Nuclear receptor subfamily 1 group I member 2 (Homo sapiens), sequence (O75469 whole entry, looked up, the tested form may be a part): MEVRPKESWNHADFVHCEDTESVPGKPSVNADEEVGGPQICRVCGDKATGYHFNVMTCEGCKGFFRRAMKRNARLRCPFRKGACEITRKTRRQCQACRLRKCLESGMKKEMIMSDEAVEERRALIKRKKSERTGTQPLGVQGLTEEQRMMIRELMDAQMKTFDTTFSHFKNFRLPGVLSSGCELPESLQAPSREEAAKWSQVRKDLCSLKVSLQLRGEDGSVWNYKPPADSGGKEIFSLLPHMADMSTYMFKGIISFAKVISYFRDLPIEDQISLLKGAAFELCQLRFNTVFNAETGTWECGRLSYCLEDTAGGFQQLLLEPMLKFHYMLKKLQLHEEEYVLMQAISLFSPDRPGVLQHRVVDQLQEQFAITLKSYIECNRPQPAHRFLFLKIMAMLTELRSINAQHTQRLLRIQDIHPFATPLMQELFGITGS
Summary of the method: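 HepG2 transfected (FuGene 6) with GAL4-UAS reporter units + PXR-Gal4 chimera; dosed 24 h. Total RNA → oligo(dT) RT → PCR → 6-FAM primer extension → HpaI cut → CE. Gain-of-signal vs DMSO.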

[10] = target: human RAR-related Orphan Receptor gamma (RORg), RORC (gene 6097) (UniProt P51449); experiment: ATG_RORg_TRANS: Attagene TRANS-FACTORIAL HepG2 Assay for human RAR-related Orphan Receptor gamma (RORg) (AID 2283011)
Summary of the method: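 Reporter transcripts from a transfected RORg-GAL4 chimera in HepG2 cells were quantified 24 h after dosing by RT-PCR, 6-FAM labelling, HpaI digestion and capillary electrophoresis; increases over DMSO baseline were fitted.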

[11] = target: human Retinoid X Receptor beta (RXRb), RXRB (gene 6257) (UniProt P28702); experiment: ATG_RXRb_TRANS: Attagene TRANS-FACTORIAL HepG2 Assay for human Retinoid X Receptor beta (RXRb) (AID 2283013)
human Retinoid X Receptor beta (RXRb), RXRB (gene 6257), sequence (P28702 whole entry, looked up, the tested form may be a part): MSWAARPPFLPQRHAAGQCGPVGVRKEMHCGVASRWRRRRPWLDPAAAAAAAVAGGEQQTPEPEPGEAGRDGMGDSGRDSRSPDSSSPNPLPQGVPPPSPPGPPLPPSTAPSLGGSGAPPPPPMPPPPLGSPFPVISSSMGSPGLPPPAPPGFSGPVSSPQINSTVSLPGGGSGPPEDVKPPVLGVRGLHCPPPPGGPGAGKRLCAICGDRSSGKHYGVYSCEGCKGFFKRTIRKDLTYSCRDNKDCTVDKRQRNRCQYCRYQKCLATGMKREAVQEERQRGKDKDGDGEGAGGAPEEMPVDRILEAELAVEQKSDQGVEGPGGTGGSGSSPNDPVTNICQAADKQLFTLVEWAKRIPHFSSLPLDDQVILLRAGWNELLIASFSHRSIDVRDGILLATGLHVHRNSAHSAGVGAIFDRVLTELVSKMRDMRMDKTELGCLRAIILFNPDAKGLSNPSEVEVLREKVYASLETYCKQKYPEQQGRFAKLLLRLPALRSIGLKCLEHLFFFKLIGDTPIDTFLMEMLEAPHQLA
Summary of the method: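 Read-out: reporter mRNA induction via RT-PCR plus capillary electrophoresis fluorescence, analysed as signal increase relative to DMSO. Cells were human HepG2, transiently transfected with GAL4-UAS reporter constructs and chimeric receptor-Gal4 fusions, dosed for 24 h.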

[12] = BSK_4H_Eotaxin3: BioMAP Diversity Plus: 4H Assay for Eotaxin 3 Biomarker Activity (AID 2283000; active means hit-call score of the fitted dose curve at least 0.9, where 1 is the maximum; inactive means score below 0.9;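 further: CCL26 protein level quantified by ELISA in parallel with SRB cytotoxicity check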); details: primary human endothelial cells (HUVEC); actives raise or lower the signal
Summary of the method: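 Human umbilical vein endothelial cells (BSK_4H system) dosed with test chemical; Eotaxin-3 (CCL26) measured by ELISA 24 h after dosing. Bidirectional curve fitting relative to DMSO negative control as baseline.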

[13] = target: human Peroxisome Proliferator-activated Receptor alpha (PPARa), PPARA (gene 5465) (UniProt Q07869); experiment: ATG_PPARa_TRANS: Attagene TRANS-FACTORIAL HepG2 Assay for human Peroxisome Proliferator-activated Receptor alpha (PPARa) (AID 2283001)
human Peroxisome Proliferator-activated Receptor alpha (PPARa), PPARA (gene 5465), sequence (Q07869 whole entry, looked up, the tested form may be a part): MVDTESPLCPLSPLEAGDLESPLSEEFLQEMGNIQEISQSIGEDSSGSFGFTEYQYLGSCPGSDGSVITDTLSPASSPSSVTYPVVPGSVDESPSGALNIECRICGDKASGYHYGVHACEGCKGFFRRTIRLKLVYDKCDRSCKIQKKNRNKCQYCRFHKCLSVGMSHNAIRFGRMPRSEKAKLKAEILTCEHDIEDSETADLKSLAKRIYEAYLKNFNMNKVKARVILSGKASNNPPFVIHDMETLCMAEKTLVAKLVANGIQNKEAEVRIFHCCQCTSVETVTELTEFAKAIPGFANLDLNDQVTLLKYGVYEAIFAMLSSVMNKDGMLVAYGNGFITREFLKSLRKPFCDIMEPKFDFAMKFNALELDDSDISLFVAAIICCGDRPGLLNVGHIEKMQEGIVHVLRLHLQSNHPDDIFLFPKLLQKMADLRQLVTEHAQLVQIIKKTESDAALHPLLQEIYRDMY
Summary of the method: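 Transfected HepG2 cells treated with test chemical for 24 h. RNA isolated, reverse-transcribed with oligo(dT), PCR-amplified, FAM-labelled and HpaI-digested. Fragments sized by capillary electrophoresis; gain-of-signal fit relative to DMSO.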

[14] = target: human Peroxisome Proliferator-activated Receptor delta (PPARd), PPARD (gene 5467) (UniProt Q03181); experiment: ATG_PPARd_TRANS: Attagene TRANS-FACTORIAL HepG2 Assay for human Peroxisome Proliferator-activated Receptor delta (PPARd) (AID 2283002)
human Peroxisome Proliferator-activated Receptor delta (PPARd), PPARD (gene 5467), sequence (Q03181 whole entry, looked up): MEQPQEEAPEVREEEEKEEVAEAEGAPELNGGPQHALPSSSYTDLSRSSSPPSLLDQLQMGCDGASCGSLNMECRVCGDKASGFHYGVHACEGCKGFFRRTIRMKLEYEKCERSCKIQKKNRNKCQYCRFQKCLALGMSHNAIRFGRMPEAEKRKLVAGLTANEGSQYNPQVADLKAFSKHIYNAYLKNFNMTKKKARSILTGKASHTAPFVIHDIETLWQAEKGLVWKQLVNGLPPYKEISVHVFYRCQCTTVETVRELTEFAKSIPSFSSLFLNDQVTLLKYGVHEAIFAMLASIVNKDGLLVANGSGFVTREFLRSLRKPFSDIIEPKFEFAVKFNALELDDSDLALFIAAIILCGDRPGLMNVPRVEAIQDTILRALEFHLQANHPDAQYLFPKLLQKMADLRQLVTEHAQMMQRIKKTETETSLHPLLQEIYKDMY
Summary of the method: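 Cell-based TRANS reporter: HepG2, transient MRTU transfection, 24 h exposure. Readout = reporter mRNA (RT-PCR/CE, 6-FAM). Gain-of-signal fit vs DMSO control.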

[15] = target: Peroxisome proliferator-activated receptor gamma (Homo sapiens) (UniProt P37231); experiment: ATG_PPARg_TRANS: Attagene TRANS-FACTORIAL HepG2 Assay for human Peroxisome Proliferator-activated Receptor-gamma (PPARg) (AID 2283007)
Peroxisome proliferator-activated receptor gamma (Homo sapiens), sequence (P37231 whole entry, looked up, the tested form may be a part): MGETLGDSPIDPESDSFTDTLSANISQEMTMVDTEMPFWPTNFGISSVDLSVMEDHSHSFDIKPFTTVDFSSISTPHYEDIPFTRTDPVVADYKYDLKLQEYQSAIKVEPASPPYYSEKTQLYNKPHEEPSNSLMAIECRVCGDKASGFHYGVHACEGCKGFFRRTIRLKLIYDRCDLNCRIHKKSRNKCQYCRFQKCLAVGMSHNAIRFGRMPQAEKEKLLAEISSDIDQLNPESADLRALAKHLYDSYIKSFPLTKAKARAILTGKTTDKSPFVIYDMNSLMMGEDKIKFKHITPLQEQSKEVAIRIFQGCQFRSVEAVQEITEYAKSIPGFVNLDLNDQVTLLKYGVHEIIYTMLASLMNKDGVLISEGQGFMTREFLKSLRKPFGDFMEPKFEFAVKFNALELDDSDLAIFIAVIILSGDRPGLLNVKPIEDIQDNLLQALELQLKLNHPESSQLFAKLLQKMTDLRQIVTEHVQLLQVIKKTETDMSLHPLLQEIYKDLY
Summary of the method: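 Read-out: reporter mRNA induction, detected by fluorescence after RT-PCR and capillary electrophoresis. Transiently transfected human HepG2 liver cells carrying a chimeric NR-Gal4 construct were dosed for 24 h; activity was fitted upward relative to DMSO.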

[16] = target: human RAR-related Orphan Receptor beta (RORb), RORB (gene 6096) (UniProt Q92753); experiment: ATG_RORb_TRANS: Attagene TRANS-FACTORIAL HepG2 Assay for human RAR-related Orphan Receptor beta (RORb) (AID 2283010)
Summary of the method: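 HepG2, transient MRTU transfection (GAL4-UAS reporters, exogenous NR-Gal4 chimeras); 24 h compound exposure; total RNA → RT-PCR → 6-FAM primer extension → HpaI digest → CE fluorescence. Positive direction vs DMSO baseline.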

[17] = target: Cellular tumor antigen p53 (Homo sapiens) (UniProt P04637); experiment: ATG_p53_CIS: Attagene CIS-FACTORIAL HepG2 Assay for human p53 Transcription Factor (AID 2282994; active means hit-call score of the fitted dose curve at least 0.9, where 1 is the maximum; inactive means score below 0.9); details: HepG2 p53 cis-element reporter, Attagene mRNA; actives raise or lower the signal
Cellular tumor antigen p53 (Homo sapiens), sequence (P04637 whole entry, looked up, the tested form may be a part): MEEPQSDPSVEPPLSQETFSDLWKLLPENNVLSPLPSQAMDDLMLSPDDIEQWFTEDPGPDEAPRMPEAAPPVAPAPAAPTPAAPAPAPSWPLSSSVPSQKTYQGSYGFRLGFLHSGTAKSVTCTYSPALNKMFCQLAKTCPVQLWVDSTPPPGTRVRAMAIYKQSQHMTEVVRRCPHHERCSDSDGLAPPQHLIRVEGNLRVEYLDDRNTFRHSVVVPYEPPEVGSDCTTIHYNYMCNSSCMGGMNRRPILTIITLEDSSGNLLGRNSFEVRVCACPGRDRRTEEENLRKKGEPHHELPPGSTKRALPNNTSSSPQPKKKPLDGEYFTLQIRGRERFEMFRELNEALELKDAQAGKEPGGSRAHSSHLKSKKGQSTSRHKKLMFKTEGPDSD
Summary of the method: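 Steps: transfect HepG2 with multiplexed cis reporter constructs; dose chemicals 24 h; extract RNA, reverse-transcribe, PCR-amplify reporter sequences; FAM-label, HpaI-digest, resolve fragments by CE. Activity fitted both directions relative to DMSO.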

[18] = target: human Retinoic Acid Receptor beta (RARb), RARB (gene 5915) (UniProt P10826); experiment: ATG_RARb_TRANS: Attagene TRANS-FACTORIAL HepG2 Assay for human Retinoic Acid Receptor beta (AID 2283004)
human Retinoic Acid Receptor beta (RARb), RARB (gene 5915), sequence (P10826 whole entry, looked up, the tested form may be a part): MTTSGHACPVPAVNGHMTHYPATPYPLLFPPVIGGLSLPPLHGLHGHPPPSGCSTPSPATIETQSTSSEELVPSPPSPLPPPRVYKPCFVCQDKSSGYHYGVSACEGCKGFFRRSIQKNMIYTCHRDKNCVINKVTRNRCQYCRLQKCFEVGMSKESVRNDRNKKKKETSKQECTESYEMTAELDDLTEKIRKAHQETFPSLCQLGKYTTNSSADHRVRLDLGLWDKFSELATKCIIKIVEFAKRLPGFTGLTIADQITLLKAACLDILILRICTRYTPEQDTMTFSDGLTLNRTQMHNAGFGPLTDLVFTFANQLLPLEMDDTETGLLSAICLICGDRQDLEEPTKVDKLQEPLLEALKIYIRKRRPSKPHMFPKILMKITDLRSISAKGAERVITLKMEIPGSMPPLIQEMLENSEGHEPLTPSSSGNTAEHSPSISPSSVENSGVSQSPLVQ
Summary of the method: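 Induction of reporter mRNA from a chimeric RARb-Gal4 construct was measured by RT-PCR, FAM labelling, HpaI digestion and capillary electrophoresis. Measurements followed 24 h compound treatment of transiently transfected human HepG2 liver cells, with DMSO as baseline.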

[19] = target: Retinoic acid receptor RXR-alpha (Homo sapiens) (UniProt P19793); experiment: ATG_RXRa_TRANS: Attagene TRANS-FACTORIAL HepG2 Assay for human Retinoid X Receptor alpha (RXRa) (AID 2283012)
Retinoic acid receptor RXR-alpha (Homo sapiens), sequence (P19793 whole entry, looked up, the tested form may be a part): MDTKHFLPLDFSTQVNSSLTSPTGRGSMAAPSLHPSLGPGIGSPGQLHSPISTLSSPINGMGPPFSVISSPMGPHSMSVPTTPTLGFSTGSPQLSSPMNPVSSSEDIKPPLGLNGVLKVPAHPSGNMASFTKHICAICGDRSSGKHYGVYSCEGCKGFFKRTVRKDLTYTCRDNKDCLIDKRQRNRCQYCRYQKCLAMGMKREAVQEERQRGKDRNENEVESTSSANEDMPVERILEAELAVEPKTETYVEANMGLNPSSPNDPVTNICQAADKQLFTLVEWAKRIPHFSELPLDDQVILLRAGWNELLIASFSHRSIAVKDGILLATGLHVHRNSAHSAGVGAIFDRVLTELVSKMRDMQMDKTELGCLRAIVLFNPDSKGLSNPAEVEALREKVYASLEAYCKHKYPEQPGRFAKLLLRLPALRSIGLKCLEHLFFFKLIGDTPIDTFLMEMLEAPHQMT
Summary of the method: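 Read-out: fluorescent reporter-transcript fragments quantified by capillary electrophoresis after RT-PCR. Transiently transfected HepG2 cells carrying GAL4-UAS reporters and NR-GAL4 chimeras were exposed to chemical for 24 h; activity scored as increase over DMSO.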

[20] = target: human Retinoic Acid Receptor gamma (RARg), RARG (gene 5916) (UniProt P13631); experiment: ATG_RARg_TRANS: Attagene TRANS-FACTORIAL HepG2 Assay for human Retinoic Acid Receptor gamma (RARg) (AID 2283009)
human Retinoic Acid Receptor gamma (RARg), RARG (gene 5916), sequence (P13631 whole entry, looked up, the tested form may be a part): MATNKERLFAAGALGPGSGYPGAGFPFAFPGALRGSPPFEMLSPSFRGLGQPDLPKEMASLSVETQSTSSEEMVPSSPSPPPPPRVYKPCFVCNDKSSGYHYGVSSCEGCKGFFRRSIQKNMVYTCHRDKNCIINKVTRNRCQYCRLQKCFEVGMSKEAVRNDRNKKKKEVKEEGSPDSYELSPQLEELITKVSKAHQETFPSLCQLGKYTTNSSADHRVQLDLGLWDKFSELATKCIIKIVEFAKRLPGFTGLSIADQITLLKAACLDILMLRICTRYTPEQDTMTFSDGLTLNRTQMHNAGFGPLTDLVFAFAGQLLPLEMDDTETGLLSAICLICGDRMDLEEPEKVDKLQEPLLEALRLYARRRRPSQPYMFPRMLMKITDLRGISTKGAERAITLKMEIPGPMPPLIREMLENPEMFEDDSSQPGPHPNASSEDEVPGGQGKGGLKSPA
Summary of the method: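 Readout: reporter transcript levels via RT-PCR, 6-FAM primer-extension labelling, HpaI digestion and capillary electrophoresis. Cells: HepG2 carrying transfected RARg-GAL4 chimera plus UAS reporter set. Dosing 24 h; DMSO negative control.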

Measured: AC50

CCCCN(CCCC)C(=S)[S-].CCCCN(CCCC)C(=S)[S-].[Ni+2]
inactive: [1] | [2] | [3] | [4] | [5] | [6] | [7] | [8] | [10] | [11]
active: [9] 2.73 µM

c1ccc2sc(SNC3CCCCC3)nc2c1
inactive: [2] | [12] | [13] | [14] | [6] | [8] | [16] | [10] | [11]
active: [1] 80.6 µM | [3] 1.16 µM | [15] 6.77 µM | [9] 20.2 µM

CC(C)(C1CCC(O)CC1)C1CCC(O)CC1 (stereo unspecified)
inactive: [1] | [2] | [17] | [18] | [9] | [19] | [11]

ClCCN1CCOCC1
inactive: [1] | [2] | [17] | [14] | [10] | [11]

CC(C)(C#N)N=NC(C)(C)C#N
inactive: [1] | [2] | [17] | [9] | [11]

CC(C)CP(=S)(S)CC(C)C
inactive: [1] | [2] | [17] | [18] | [7] | [15] | [20] | [16] | [19] | [11]
active: [9] 59.1 µM

CC(O)(CS(=O)(=O)c1ccc(F)cc1)C(=O)Nc1ccc(C#N)c(C(F)(F)F)c1 (stereo unspecified)
active: [1] 94.5 µM | [2] 58 µM
inactive: [17] | [9] | [20] | [19]

N#Cc1cccnc1
inactive: [1] | [2] | [3] | [4] | [13] | [14] | [6] | [8] | [9] | [16]

COc1ccccc1N
inactive: [1] | [2] | [3] | [4] | [5] | [13] | [6] | [18] | [7] | [8] | [15] | [9] | [20] | [16] | [10] | [19] | [11]
